TDP-43 yeast inh: rescues yeast growth from TDP-43 toxicity. Potency, µM (doses to about 46.1 µM), inactives show at the top dose growth rescue (activation), hits mostly activators. TDP-43 expressing yeast growth rescue, BacTiter-Glo, 24 h. AID 652104. hit rate 1.8% among 410,000; also: % of control where 0% means no effect; nearly all actives have a fitted effect of over 50% in size
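Galactose-induced TDP-43 yeast, OD600=0.02, compound pinned; 24 hr, 30 deg C; BacTiter-Glo luminescence for growth. Inhibitors of TDP-43 toxicity read as activators.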
Abeta rescue: A-beta toxicity reversal in yeast | yeast expressing A-beta42, growth rescue, OD600, 48 h; response scale: 0% DMSO, 100% iron-clioquinol control | Potency, µM (highest dose often 46.1 µM), hits mostly activators | hit rate 0.063% among 410,000 | AID 1347071; also: nearly all actives have a fitted effect of over 55% in size
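Growth rescue measured by 600 nm absorbance after 48 h yeast culture at 30 C with compound. Values normalized between DMSO and an equimolar ferric chloride plus clioquinol control.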
FUS yeast rescue: suppressors of FUS proteinopathy in yeast | S. cerevisiae FUS-expressing, growth rescue, OD600, 24 h | Potency, µM (doses to about 76.6 µM), most hits filed as activators | hit rate 0.24% among 390,000 | AID 1347120;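 also: plate controls were DMSO vehicle for no effect and reference control for full effect; nearly all actives have a fitted effect of over 55% in size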
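S. cerevisiae expressing FUS from galactose induction served as the toxicity model. Growth after 24hr at 30C, read as absorbance at 600 nm, indicates suppression of toxicity; compounds dosed at several concentrations.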
uPA generation: blocks generation of uPA at the cell surface; cell surface uPA generation assay, qHTS; Potency, µM (series often up to 38.3 µM), for the others: at the top dose activity change, negative = inhibition, usual class: inhibitors; hit rate 0.31% among 330,000; active = well fitted inhibition curve with a large enough effect; inconclusive = small, poorly fitted or top-dose-only effect; inactive = no such curve, though single readings can be large or run the other way; tested in mouse RAW 264.7 cells; also: % is scaled to controls: 0 for no effect and ±100 for the full control effect; nearly all actives have a fitted effect of over 55% in size
Chronic BCR inh: blocks chronic active B-cell receptor signaling; ABC-DLBCL IkBa-CBG/CBR reporter, luminescence ratio, 4 h; hit rate 0.05% among 340,000; AID 493014; Potency, µM (top dose mostly 46.1 µM), inactives show at the highest dose activity change, negative = inhibition, actives largely listed as inhibitors; active = well fitted inhibition curve with a large enough effect in the signal ratio, with a control signal flat, not every such curve was filed as active; inconclusive = small, poorly fitted or top-dose-only effect, or effect the other way, or a change in a side signal; the % refers to the signal ratio;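 also: plate controls were basal doxycycline-induced cells for no effect and cells given 10 µM MG132 for full effect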
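TMD8 ABC-DLBCL cells carrying doxycycline-inducible green luciferase fused to IkappaBalpha plus unfused red luciferase were exposed to compounds (up to 46 uM) for 4 hrs at 37C. Activity came from the overlap-corrected green/red luminescence ratio.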
aSyn rescue: inhibitors of alpha-synuclein toxicity in yeast. Yeast expressing alpha-synuclein, growth rescue, BacTiter-Glo, 24 h. Potency, µM (highest dose often 46.1 µM), for the others: top-dose growth rescue (activation), actives largely listed as activators. hit rate 0.14% among 370,000; also: % of control where 0% means no effect; nearly all actives have a fitted effect of over 65% in size
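Screening used galactose-induced yeast with toxic alpha-synuclein levels, exposed to compound for 24 hr at 30 deg C. Cell growth, read with BacTiter-Glo luminescence, gave the measured signal.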
The depositor's hits bear a star; i = inactive; ? = inconclusive; . = not tested or not shown. Rows were chosen to be rich in hits. Some 2.3% of all compounds tested hit in one or more screens of this group. Unless noted, calls follow the shape of the dose curve; as a rule, active = well fitted curve in the direction sought with a large enough effect; inconclusive = small, poorly fitted or top-dose-only effect, or another doubt; inactive = no such curve, though single readings can be large; an effect the other way counts as inactive or inconclusive. Potency is read from the fitted curve at half-maximal effect.

SMILES	TDP-43 yeast inh	Abeta rescue	FUS yeast rescue	uPA generation	Chronic BCR inh	aSyn rescue
O=Cc1ccc2ccc3cccnc3c2n1	?	i	i	-1%	?	?
Cc1ccc(Cc2c[nH]c(=S)s2)cc1	11µM*	i	i	5%	?	1%
COC(=O)c1ccccc1NC(=O)/C=C/c1cc(OC)c(OC)c(OC)c1	6%	i	i	2%	16µM*	-14%
O=c1c2cc(N3CCOCC3)ccc2[nH]c(=S)n1Cc1ccccc1Cl	.	i	i	3%	5%	1%
COc1ccc(CCN(Cc2cccs2)S(=O)(=O)c2ccc(-n3cnnn3)c(OC)c2)cc1OC	-4%	i	i	0%	-23%	-2%
O=C(O)c1ccc(-n2nc(C(F)(F)F)c3c2CCCC3)cc1	16µM*	i	i	-11%	?	10%
Cc1ccc(S(=O)(=O)N2[C@@H](c3ccc(F)cc3)C(C(=O)O)=CC[C@H]2c2cccc(C)c2)cc1	32µM*	i	i	15%	4%	2%
O=C(c1ccccc1CCc1ccccc1)N1CCN(c2ccccn2)CC1	-1%	i	i	-1%	6%	-2%
CCOc1ccc(S(=O)(=O)Nc2cc(SCC(=O)O)c(O)c3ccccc23)cc1	17%	i	i	?	?	-10%
Cc1ccc(-c2nc(CS(=O)CC(=O)O)c(C)o2)cc1 (stereo unspecified)	-21%	i	i	.	-19%	.
Cc1ccc(NC(=O)C(C)c2ccc(-c3ccccc3)c(F)c2)cc1 (stereo unspecified)	14%	i	i	-7%	?	0%
CCC(=O)c1ccc(OC(=O)c2cccs2)cc1	0%	i	i	3%	.	-1%
CCc1ccc2c(c1)c(=O)c(S(=O)(=O)c1ccc(F)cc1)cn2CC(=O)Nc1ccc(C)cc1C	3%	i	i	.	.	.
COc1ccc(/C=C2\C(=O)ON=C2c2ccccc2)cc1	?	i	i	3%	4%	14%
O=C(NCc1ccco1)c1ccc(N2CCCCC2)c([N+](=O)[O-])c1	?	i	i	-5%	?	6%
O=C(O)CCCN1C(=O)NC2NC(=O)NC21 (stereo unspecified)	-23%	i	i	-1%	-10%	-18%
COc1cc(OC)c2c(=O)cc(-c3ccccc3)oc2c1	35µM*	i	i	?	?	-8%
CCCCc1ccc(/C=C(\C#N)C(N)=S)s1	20µM*	?	i	-7%	-4%	24%
CC1CCc2c(C(=O)Nc3ccc(N4CCOCC4)cc3)csc2C1 (stereo unspecified)	7.1µM*	i	i	.	?	6%
CC(C)C[C@@H](CN1CCCC1CN1C(=S)NC[C@@H]1Cc1ccc(O)cc1)N1C[C@H](Cc2ccc(O)cc2)N(CC2CCCCC2)C1=S (stereo partly specified)	16%	i	?	?	.	-44%
CN(C)S(=O)(=O)N1CCN(c2ccccc2Cl)CC1	7%	i	i	-2%	0%	5%
O=C(Nc1ccc(Cl)c(Cl)c1)N1CCC(c2ccccc2)C1 (stereo unspecified)	35µM*	i	i	.	?	.
Cc1cc(Nc2cccc(C(F)(F)F)c2)nc2ccc(NC(=O)Cc3ccc(Cl)cc3)cc12	14µM*	i	i	.	.	.
O=C(COCc1cc(-c2cccs2)on1)N1CCN(c2ccc(F)cc2)CC1	16µM*	i	i	.	.	.
COc1cc(N=Nc2ccc3ccccc3c2)ccc1O	-46%	i	i	3.2µM*	-23%	-57%
SMILES	TDP-43 yeast inh	Abeta rescue	FUS yeast rescue	uPA generation	Chronic BCR inh	aSyn rescue
O=c1c2ccccc2sc2ccc(C#CC3(O)CCCCC3)cc12	?	i	?	2.5µM*	.	-12%
Cc1cccc2nc(-c3cccnc3)c(Nc3ccc(C(C)C)cc3)n12	16%	i	i	.	.	.
CN(C)c1ccc(CNCCC2(O)CCOC(C)(C)C2)cc1 (stereo unspecified)	-10%	i	i	-13%	-2%	0%
Clc1ccc2nnnc(-c3ccccc3)c2c1	3.2µM*	i	i	-2%	?	14%
CCc1ccccc1S(=O)(=O)Cc1ccc(C(=O)NCc2ccc(Cl)cc2)o1	35µM*	i	i	.	.	.
COc1ccc(OC)c(Nc2nc(-c3sc(C)nc3C)cs2)c1	22µM*	i	i	-5%	?	8%
CCn1ncc(Br)c1C(=O)Nc1ccccc1C(=O)OC	14µM*	i	i	0%	.	-7%
S=c1nc2c(n[nH]1)c1ccccc1n2CCc1ccccc1	11%	?	i	-5%	2%	-6%
COc1cccc(C(=O)Nc2cccc(-c3ccccc3)c2)c1	18µM*	i	i	-9%	?	-1%
COc1cccc(C(=O)Oc2ccccc2/C=C\C(=O)c2cc3ccccc3o2)c1	0%	i	i	8.9µM*	?	14%
OC(c1cccc(Cl)c1)c1nc(-c2cccc3cccnc23)cs1 (stereo unspecified)	?	?	i	.	.	18µM*
CSc1ccccc1NC(=S)NCc1ccc(Cl)cc1	?	16µM*	i	9%	3%	-1%
Cc1ccc(NC(=O)c2ccc3c(c2)OCCO3)nc1	4%	i	i	3.2µM*	?	0%
O=[N+]([O-])c1ccc2c(c1)-c1ccccc1C2O (stereo unspecified)	11µM*	i	i	.	.	5%
COc1ccc(C(C)NC(=S)NCc2ccc(F)cc2)cc1 (stereo unspecified)	?	11µM*	i	-3%	-10%	0%
CC(=O)C1=C(O)C(=O)N(CCc2c[nH]c3ccccc23)C1c1ccccc1 (stereo unspecified)	-13%	i	i	7%	-2%	-12%
CC(=O)CSc1cc(C)nc2c(-c3ccccc3)c(C)nn12	-7%	i	i	-6%	1%	-1%
CCc1ccc(NC(=O)CCn2c(=O)c3cccn3c3ccccc32)cc1	13µM*	i	?	-12%	1%	-5%
CC1Oc2ccccc2C(=O)N(CC(=O)c2ccc3c(c2)OCCO3)C1=O (stereo unspecified)	18µM*	i	i	-7%	?	25%
CCCCN(CC)S(=O)(=O)c1ccc(C(=O)Nc2nnc(CSC)o2)cc1	?	i	i	-7%	12%	32µM*
CS(=O)(=O)N1CCC(Oc2ccccc2C(=O)N2CCC[C@H]2CO)CC1	-12%	i	i	7%	3%	-5%
O=C(NCc1ccccc1)c1cc(C2CCCN(C(=O)CCCc3ccccc3)C2)on1 (stereo unspecified)	35µM*	i	i	.	.	-3%
